Results on 1 sequence are retold here after article PMC7862700, “An all-to-all approach to the identification of sequence-specific readers for epigenetic DNA modifications on cytosine”.

What all share (assay): DAPPL (digital affinity profiling via proximity ligation, sequencing); 10 mM Tris-HCl pH 7.5, 50 mM NaCl, 1 mM DTT, 4% glycerol, room temperature, 30 min; GST-TFs on glutathione beads, 16-mer random dsDNA library, 0.1% formaldehyde crosslink after washing; high values mean tight binding
One test has as its target T1, FEV (Homo sapiens, UniProt Q99581 1-238).
T1 sequence: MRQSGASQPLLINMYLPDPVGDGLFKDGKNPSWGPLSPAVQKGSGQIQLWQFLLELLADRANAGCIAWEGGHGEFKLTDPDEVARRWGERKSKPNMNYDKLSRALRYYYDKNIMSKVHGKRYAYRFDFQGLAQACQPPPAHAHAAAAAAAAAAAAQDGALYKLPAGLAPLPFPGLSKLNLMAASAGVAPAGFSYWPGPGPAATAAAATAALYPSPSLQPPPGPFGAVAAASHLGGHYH
As to conditions: protein: recombinant; tags: N-terminal GST; dsDNA, one strand shown. Summed up:
(§1)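 Binding signal is given per hexamer as its read frequency for a factor divided by its frequency in the tag-only sample. GST-fused human transcription factors were expressed in yeast, captured on glutathione beads, barcoded with DNA and pooled with that sample, then incubated with 200 nmole of a 16-mer random double-stranded DNA library in Tris/NaCl/DTT/glycerol buffer for 30 min at room temperature. The pools were then washed, crosslinked, proximity-ligated, amplified by PCR and sequenced on an Illumina NextSeq500.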

A further test addresses ETV5 (Homo sapiens, UniProt P41161 1-510). As to conditions: protein: recombinant; tags: N-terminal GST; dsDNA, one strand shown. Summed up:
as §1

A further test concerns the target HSF1 (Homo sapiens, UniProt Q00613 1-529). As to conditions: protein: recombinant; tags: N-terminal GST; chain copies: 3; dsDNA, one strand shown. Summed up:
as §1

For a further test, the target named is T2, SPIC (Homo sapiens, UniProt Q8N5J4 1-248).
T2 sequence: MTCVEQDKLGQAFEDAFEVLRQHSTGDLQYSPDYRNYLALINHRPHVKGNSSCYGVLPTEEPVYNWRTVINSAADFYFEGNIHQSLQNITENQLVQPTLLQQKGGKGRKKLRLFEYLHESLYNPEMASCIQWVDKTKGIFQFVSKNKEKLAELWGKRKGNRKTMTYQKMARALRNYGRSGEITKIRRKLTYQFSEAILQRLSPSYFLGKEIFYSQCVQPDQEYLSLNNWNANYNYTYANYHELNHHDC
As to conditions: protein: recombinant; tags: N-terminal GST; dsDNA, one strand shown. In a few lines: as §1

Another test addresses ELF4 (Homo sapiens, UniProt Q99607 1-663). As to conditions: protein: recombinant; tags: N-terminal GST; dsDNA, one strand shown. In a few lines: as §1
Another test addresses T3, ELK4 (Homo sapiens, UniProt P28324-2 1-405).
T3 sequence: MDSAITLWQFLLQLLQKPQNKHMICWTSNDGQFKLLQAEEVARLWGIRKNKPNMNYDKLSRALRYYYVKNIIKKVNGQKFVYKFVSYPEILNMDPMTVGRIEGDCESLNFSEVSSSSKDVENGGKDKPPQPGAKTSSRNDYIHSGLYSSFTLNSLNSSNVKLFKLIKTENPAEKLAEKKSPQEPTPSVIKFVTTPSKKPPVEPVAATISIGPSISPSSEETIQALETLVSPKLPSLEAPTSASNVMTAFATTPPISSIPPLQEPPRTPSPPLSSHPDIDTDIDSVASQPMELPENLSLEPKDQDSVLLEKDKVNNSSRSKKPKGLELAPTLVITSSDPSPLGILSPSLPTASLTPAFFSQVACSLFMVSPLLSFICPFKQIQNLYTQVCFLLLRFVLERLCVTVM
As to conditions: protein: recombinant; tags: N-terminal GST; dsDNA, one strand shown. Summed up: as §1

Another test addresses T4, ETV2 (Homo sapiens, UniProt O00321 1-342).
T4 sequence: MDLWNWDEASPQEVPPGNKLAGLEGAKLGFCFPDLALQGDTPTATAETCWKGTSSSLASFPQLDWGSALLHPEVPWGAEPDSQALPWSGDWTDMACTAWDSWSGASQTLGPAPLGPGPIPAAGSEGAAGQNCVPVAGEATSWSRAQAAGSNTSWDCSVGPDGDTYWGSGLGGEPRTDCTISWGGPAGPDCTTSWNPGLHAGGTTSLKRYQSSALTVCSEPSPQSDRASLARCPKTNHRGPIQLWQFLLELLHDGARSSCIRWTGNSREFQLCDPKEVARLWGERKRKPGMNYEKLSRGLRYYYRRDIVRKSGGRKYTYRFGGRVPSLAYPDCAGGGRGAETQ
As to conditions: protein: recombinant; tags: N-terminal GST; dsDNA, one strand shown. Summed up: as §1

For another test, the target named is T5, ELF3 (Homo sapiens, UniProt P78545 1-371).
T5 sequence: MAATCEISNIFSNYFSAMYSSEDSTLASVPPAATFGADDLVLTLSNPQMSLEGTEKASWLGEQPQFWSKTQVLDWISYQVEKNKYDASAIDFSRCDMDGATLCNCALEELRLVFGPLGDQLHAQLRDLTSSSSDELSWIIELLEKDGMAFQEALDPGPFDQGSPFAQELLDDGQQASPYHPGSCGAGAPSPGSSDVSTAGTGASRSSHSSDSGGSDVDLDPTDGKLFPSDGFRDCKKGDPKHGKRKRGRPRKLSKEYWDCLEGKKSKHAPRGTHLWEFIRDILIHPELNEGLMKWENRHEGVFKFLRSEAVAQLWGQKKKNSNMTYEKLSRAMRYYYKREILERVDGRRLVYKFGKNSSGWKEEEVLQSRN
As to conditions: protein: recombinant; tags: N-terminal GST; dsDNA, one strand shown. Summed up: as §1

Another test concerns the target CRX (Homo sapiens, UniProt O43186 1-299). As to conditions: protein: recombinant; tags: N-terminal GST; dsDNA, one strand shown. Summed up:
as §1

The next test addresses ETV1 (Homo sapiens, UniProt P50549 1-477). As to conditions: protein: recombinant; tags: N-terminal GST; dsDNA, one strand shown. Summed up: as §1
The next test addresses T6, ERF (Homo sapiens, UniProt P50548 1-548).
T6 sequence: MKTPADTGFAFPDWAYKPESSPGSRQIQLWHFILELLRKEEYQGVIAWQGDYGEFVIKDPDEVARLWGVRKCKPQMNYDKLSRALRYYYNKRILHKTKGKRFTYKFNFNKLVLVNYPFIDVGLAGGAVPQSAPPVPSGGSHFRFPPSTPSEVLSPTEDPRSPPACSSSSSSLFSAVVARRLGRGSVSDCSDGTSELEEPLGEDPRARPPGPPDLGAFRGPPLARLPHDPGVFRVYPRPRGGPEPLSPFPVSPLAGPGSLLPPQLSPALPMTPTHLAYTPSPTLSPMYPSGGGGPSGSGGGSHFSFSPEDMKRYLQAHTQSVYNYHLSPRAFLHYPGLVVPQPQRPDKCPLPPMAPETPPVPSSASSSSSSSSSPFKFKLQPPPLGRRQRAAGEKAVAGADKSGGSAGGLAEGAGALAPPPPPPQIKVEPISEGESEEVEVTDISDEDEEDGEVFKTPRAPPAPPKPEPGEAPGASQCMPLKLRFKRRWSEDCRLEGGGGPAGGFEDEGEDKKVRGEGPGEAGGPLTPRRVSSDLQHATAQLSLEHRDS
As to conditions: protein: recombinant; tags: N-terminal GST; dsDNA, one strand shown. Summed up:
as §1

Another test concerns the target T7, ETV3L (Homo sapiens, UniProt Q6ZN32 1-361).
T7 sequence: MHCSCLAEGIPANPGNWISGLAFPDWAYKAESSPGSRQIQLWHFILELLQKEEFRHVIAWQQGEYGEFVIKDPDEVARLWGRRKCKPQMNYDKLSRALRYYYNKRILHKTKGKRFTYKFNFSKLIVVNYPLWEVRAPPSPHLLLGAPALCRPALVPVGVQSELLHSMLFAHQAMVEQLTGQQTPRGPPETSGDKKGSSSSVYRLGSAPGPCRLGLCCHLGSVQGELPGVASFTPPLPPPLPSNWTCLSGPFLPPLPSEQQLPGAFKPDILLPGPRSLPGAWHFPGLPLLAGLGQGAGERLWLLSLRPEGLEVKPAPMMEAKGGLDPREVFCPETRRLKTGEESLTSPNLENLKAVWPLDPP
As to conditions: protein: recombinant; tags: N-terminal GST; dsDNA, one strand shown. In a few lines: as §1

A further test concerns the target T8, ETS2 (Homo sapiens, UniProt P15036 1-469).
T8 sequence: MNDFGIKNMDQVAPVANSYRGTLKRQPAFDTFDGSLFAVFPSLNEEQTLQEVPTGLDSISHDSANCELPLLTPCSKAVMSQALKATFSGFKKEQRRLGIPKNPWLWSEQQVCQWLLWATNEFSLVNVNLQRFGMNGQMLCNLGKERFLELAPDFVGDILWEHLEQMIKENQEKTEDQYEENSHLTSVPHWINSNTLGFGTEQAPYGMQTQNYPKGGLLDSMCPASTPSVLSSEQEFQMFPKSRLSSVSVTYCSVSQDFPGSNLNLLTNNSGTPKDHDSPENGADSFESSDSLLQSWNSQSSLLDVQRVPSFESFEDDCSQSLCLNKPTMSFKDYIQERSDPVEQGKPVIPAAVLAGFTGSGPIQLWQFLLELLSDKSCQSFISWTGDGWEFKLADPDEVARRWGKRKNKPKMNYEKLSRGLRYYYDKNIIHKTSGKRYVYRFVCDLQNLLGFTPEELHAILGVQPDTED
As to conditions: protein: recombinant; tags: N-terminal GST; dsDNA, one strand shown. In a few lines:
as §1

In another test the target is T9, SPDEF (Homo sapiens, UniProt O95238 1-335).
T9 sequence: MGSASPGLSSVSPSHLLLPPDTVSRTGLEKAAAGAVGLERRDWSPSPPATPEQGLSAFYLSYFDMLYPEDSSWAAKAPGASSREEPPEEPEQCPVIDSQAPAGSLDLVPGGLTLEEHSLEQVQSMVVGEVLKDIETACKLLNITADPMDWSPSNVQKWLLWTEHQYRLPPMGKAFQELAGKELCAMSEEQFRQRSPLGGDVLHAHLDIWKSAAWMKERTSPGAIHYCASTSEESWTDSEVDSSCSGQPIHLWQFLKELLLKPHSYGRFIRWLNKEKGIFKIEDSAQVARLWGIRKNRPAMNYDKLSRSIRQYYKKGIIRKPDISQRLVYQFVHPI
As to conditions: protein: recombinant; tags: N-terminal GST; dsDNA, one strand shown. Summed up:
as §1

A further test has as its target T10, ETV7 (Homo sapiens, UniProt Q9Y603 1-341).
T10 sequence: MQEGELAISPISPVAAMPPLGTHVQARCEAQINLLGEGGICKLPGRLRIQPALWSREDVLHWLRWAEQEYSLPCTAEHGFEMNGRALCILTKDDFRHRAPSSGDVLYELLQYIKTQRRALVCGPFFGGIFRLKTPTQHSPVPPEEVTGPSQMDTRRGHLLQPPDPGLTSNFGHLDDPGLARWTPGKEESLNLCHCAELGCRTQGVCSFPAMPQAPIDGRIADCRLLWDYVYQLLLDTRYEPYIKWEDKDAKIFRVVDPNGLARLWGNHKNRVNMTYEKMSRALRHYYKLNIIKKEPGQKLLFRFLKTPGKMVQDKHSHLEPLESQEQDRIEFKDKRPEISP
As to conditions: protein: recombinant; tags: N-terminal GST; dsDNA, one strand shown. In a few lines:
as §1

A further test addresses T11, ELF5 (Homo sapiens, UniProt Q9UKW6-2 1-255).
T11 sequence: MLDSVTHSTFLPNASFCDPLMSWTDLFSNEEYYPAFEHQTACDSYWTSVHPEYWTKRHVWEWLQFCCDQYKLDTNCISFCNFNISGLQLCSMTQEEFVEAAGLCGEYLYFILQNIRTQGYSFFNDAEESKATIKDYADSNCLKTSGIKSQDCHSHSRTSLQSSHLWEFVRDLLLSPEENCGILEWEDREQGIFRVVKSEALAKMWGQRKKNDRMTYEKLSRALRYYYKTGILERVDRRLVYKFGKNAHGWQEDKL
As to conditions: protein: recombinant; tags: N-terminal GST; dsDNA, one strand shown. Summed up: as §1

In a further test the target is T12, ETV3 (Homo sapiens, UniProt P41162-2 1-143).
T12 sequence: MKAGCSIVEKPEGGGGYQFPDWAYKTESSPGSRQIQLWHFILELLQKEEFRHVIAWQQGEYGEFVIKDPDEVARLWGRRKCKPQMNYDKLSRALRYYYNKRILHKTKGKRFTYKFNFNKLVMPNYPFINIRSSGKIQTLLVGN
As to conditions: protein: recombinant; tags: N-terminal GST; dsDNA, one strand shown. Summed up: as §1

In another test the target is ETV6 (Homo sapiens, UniProt P41212 1-452). As to conditions: protein: recombinant; tags: N-terminal GST; dsDNA, one strand shown. In a few lines: as §1
Chain of ETV6 (P41212 whole entry): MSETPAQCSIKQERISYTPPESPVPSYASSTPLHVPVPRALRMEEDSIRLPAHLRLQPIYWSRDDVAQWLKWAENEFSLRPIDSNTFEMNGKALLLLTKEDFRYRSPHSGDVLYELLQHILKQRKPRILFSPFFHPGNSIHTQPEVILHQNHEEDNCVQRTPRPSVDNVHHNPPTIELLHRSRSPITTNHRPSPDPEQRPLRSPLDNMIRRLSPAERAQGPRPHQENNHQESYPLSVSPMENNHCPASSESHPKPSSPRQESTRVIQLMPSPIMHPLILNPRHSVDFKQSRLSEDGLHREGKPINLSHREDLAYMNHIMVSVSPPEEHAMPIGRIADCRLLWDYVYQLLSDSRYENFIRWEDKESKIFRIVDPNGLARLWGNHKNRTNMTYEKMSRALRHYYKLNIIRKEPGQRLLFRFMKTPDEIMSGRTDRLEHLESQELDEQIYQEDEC

Chain of ETV5 (P41161 whole entry): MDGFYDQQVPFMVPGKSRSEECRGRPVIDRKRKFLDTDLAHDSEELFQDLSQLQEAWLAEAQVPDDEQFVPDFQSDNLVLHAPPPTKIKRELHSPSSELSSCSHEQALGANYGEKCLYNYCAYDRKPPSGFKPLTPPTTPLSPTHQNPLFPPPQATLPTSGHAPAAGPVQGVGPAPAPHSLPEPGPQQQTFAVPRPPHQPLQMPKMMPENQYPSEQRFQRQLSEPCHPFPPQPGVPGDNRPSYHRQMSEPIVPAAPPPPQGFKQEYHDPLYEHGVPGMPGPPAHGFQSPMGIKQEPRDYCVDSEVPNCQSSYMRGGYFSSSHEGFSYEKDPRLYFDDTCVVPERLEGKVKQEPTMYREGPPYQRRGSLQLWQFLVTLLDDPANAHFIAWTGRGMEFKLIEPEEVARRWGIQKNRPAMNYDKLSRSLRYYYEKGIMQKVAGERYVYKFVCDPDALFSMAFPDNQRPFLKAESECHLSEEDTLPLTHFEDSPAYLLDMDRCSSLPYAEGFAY
Chain of CRX (O43186 whole entry): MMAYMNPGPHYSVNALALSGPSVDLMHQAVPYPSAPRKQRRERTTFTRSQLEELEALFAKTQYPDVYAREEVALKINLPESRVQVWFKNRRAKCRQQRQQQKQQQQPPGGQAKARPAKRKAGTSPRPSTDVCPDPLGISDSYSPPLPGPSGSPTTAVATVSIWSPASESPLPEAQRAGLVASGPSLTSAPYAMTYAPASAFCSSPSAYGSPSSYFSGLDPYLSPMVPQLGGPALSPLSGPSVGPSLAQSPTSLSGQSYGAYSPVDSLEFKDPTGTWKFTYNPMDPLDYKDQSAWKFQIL
Chain of HSF1 (Q00613 whole entry): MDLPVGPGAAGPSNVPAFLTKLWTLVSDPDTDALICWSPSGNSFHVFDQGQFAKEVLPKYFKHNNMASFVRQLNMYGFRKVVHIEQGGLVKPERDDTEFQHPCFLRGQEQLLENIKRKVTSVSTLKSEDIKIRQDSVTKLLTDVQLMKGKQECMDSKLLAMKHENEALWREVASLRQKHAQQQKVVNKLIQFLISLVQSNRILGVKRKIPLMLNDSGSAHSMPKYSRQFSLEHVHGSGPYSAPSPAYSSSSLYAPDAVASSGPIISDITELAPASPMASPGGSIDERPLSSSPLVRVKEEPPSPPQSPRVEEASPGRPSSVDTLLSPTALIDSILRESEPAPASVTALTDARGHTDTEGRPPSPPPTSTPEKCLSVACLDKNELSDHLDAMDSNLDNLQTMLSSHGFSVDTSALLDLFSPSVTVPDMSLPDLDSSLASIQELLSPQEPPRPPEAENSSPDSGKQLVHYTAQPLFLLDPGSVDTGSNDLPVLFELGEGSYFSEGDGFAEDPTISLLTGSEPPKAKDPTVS
Chain of ELF4 (Q99607 whole entry): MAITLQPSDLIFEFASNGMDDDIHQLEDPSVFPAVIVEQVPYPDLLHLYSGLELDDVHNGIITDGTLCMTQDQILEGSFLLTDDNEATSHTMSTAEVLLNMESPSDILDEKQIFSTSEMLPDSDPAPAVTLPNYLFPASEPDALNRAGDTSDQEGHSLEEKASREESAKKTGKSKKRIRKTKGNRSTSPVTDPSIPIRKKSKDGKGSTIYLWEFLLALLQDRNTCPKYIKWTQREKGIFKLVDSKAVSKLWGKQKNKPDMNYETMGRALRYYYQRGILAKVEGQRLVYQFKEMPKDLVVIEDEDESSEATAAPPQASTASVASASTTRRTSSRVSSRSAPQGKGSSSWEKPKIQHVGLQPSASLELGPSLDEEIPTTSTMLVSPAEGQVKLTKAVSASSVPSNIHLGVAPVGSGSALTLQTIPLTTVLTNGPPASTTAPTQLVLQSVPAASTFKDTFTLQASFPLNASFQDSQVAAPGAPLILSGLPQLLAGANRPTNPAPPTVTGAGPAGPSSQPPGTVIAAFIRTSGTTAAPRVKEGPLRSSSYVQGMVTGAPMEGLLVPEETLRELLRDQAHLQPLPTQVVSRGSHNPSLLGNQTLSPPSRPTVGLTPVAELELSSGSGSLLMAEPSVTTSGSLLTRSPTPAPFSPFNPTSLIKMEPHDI
Chain of ETV1 (P50549 whole entry): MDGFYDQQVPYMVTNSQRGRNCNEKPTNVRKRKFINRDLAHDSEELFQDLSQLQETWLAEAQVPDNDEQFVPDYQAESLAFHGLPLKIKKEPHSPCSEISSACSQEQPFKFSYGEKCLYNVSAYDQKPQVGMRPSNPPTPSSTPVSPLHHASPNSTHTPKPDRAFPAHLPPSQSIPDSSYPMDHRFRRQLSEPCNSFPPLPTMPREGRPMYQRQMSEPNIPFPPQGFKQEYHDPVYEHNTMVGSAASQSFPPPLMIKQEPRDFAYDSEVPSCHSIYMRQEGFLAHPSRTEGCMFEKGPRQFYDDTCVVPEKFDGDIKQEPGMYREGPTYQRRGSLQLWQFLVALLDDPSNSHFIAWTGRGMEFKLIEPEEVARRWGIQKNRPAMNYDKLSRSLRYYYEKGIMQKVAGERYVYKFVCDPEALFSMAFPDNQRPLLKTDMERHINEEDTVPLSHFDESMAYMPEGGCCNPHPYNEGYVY

As to ACGCCT, the binding signal with FEV was 1.17 fold enrichment (6-mer frequency, TF over GST control); with ETV5, 1.2 fold enrichment (6-mer frequency, TF over GST control); with HSF1, 1.15 fold enrichment (6-mer frequency, TF over GST control); in the test with SPIC, 1.25 fold enrichment (6-mer frequency, TF over GST control); with ELF4, 1.21 fold enrichment (6-mer frequency, TF over GST control); with ELK4, 1.09 fold enrichment (6-mer frequency, TF over GST control). In addition, the binding signal is 1.29 fold enrichment (6-mer frequency, TF over GST control) with ETV2; 1.12 fold enrichment (6-mer frequency, TF over GST control) in the test with ELF3; 1.08 fold enrichment (6-mer frequency, TF over GST control) in the test with CRX; 1.05 fold enrichment (6-mer frequency, TF over GST control) in the test with ETV1; 1.15 fold enrichment (6-mer frequency, TF over GST control) with ERF; 1.31 fold enrichment (6-mer frequency, TF over GST control) with ETV3L. Moreover, the binding signal was 1.17 fold enrichment (6-mer frequency, TF over GST control) in the test with ETS2; 1.12 fold enrichment (6-mer frequency, TF over GST control) with SPDEF; 1.01 fold enrichment (6-mer frequency, TF over GST control) with ETV7; 1.09 fold enrichment (6-mer frequency, TF over GST control) with ELF5; 1.19 fold enrichment (6-mer frequency, TF over GST control) with ETV3; 1.3 fold enrichment (6-mer frequency, TF over GST control) in the test with ETV6.
